The whole screen tested about 190,000 compounds, of which about 810 (0.43%) were called active. No stated cut-off is given here; in the data, active means inhibition above about 50%; inactive means the rest. The list comes from a sample in which actives are over-represented; it also holds similar structures and randomly drawn compounds.

For the assay, the target named is Mannose-6-phosphate isomerase (Homo sapiens) (UniProt P34949). As to the kind of experiment: MPI enzyme activity inhibition – biochemical, fluorescence intensity, coupled assay, primary screen (AID 1209).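 Further: plate controls were DMSO vehicle for no effect and wells lacking substrate for full effect.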 The note with it: purified PMI enzyme, at 20 µM, active compounds read high.
Sequence of Mannose-6-phosphate isomerase (Homo sapiens) (P34949 whole entry, looked up): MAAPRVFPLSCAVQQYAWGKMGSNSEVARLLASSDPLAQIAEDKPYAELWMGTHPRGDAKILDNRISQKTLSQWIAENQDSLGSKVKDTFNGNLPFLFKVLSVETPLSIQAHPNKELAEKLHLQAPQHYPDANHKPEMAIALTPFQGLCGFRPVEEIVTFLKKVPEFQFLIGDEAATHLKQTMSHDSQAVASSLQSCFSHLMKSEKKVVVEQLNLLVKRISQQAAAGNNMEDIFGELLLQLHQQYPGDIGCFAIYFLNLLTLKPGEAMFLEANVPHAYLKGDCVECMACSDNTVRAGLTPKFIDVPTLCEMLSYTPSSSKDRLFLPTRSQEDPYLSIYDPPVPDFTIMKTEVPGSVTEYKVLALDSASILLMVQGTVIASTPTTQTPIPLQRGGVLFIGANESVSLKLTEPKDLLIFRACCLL
In the case of `COc1ccc(OC)c(C(C)NC(=O)c2ccco2)c1` (stereo unspecified), the inhibition was 7% (inactive).
Turning to `COc1ccccc1NS(=O)(=O)c1cc(NC(=O)C2CC2)ccc1N1CCOCC1`, the inhibition was 15% (inactive).
Regarding `Cc1cc(O)cc(O[C@H]2OC(CO)[C@H](O)[C@@H](O)[C@H]2O)c1` (stereo partly specified), the inhibition is 1.9% (inactive).
For `Cc1ccc(NC(=O)/C(=C/c2cccc([N+](=O)[O-])c2)NC(=O)C2CCCCC2)cc1`, the inhibition was 14% (inactive).
For the compound `Cc1cccc(-n2nnnc2SCC(=O)c2cc(C)n(Cc3ccco3)c2C)c1`, the inhibition was -2.6% (inactive).
Then `COc1ccc(C)cc1NC(=O)CSc1nnc(-c2ccco2)n1N`, with 10.6% (inactive); and `Cc1ccc(C(=O)Nc2sc(C)c(C)c2C(=O)c2ccccc2)cc1`, with 50.2% (active).
For the compound `CCO[C@H]1OC(C(=O)N2CCN(Cc3ccc4c(c3)OCO4)CC2)=C[C@@H](c2ccccc2)[C@@H]1CCCO`, the inhibition is 7.5% (inactive).
For `NC(=O)[C@@H]1CCNc2c(I)cc([N+](=O)[O-])cc2C(=O)N[C@@H](CO)C(=O)N[C@@H](Cc2ccc(O)cc2)C(=O)N1` the value was -42.9% (inactive).
For the compound `Cc1ccc(C2CC(c3ccccc3)=NN2C(=S)Nc2ccccc2)o1` (stereo unspecified), the inhibition is 53% (active).
Consider `O=c1[nH]cnc2c1sc(=S)n2-c1ccccc1`, for which the inhibition was 50.7% (active).
As for `OCC[n+]1ccc(/C=C/c2c[nH]c3ccccc23)cc1`, the inhibition was 2.7% (inactive).
For `CC(C(=O)N1CCCCC1)n1sc2ccccc2c1=O` (stereo unspecified) the value was -2.6% (inactive); for `Cn1cccc1CC(=O)N/N=C/c1cccc2ccccc12`, 4.2% (inactive).
With `Cc1ccc(CNC(=O)CCCCn2c(=O)[nH]c3ccsc3c2=O)cc1`, the inhibition was -4.3% (inactive).
With `Cc1ccc(NC(=S)N(CCCN2CCC(C)CC2)Cc2ccco2)cc1C`, the inhibition was -3.2% (inactive).
`O=C(NC(=S)Nc1cccc2cnccc12)c1ccccc1`: the inhibition was 22.7% (inactive).
For `Cc1noc(NS(=O)(=O)c2ccc(NC(=O)C34CC5CC(C3)CC(n3cnc(Br)n3)(C5)C4)cc2)c1C` the value was 0.3% (inactive); for `COc1ccccc1-c1nnc(NC(=O)C(C)Sc2nncn2C)s1` (stereo unspecified), -2.1% (inactive).
Then `CCOc1ccc(S(=O)(=O)Nc2ccc(O)c(Sc3ncn[nH]3)c2)cc1`, with 3.2% (inactive); and `CCCCNC(=O)c1sc(=S)n2c1[nH]c(=O)c1ccccc12`, with 16.1% (inactive); and `CC(NC(=O)c1ccc2c(c1)OCCO2)C(=O)O` (stereo unspecified), with -5.6% (inactive).
As for `COc1ccc(NS(=O)(=O)c2ccc(N3CCCC3)c(NC(=S)Nc3ccc(SC(F)F)cc3)c2)cc1`, the inhibition was 59% (active).
As to `Cc1cc(OC(C)C(N)=O)nc(-c2ccccc2)n1` (stereo unspecified), the inhibition was -14.2% (inactive).
For `OCCCNC(=S)Nc1ccc2nc(-c3ccccn3)c(-c3ccccn3)nc2c1`, the inhibition was 56.9% (active).
For `CCOc1ccccc1-n1c(SCC(=O)NC2CCCC2)nnc1-c1ccoc1C`, the inhibition was 17.9% (inactive).
As for `CC(C)CC(c1nnnn1CCc1ccccc1)N1CCN(C(=O)c2ccco2)CC1` (stereo unspecified), the inhibition is 7.4% (inactive).
On to `COc1ccc2nc(NC(=O)CNS(=O)(=O)c3cccs3)sc2c1`, for which the inhibition was 1.5% (inactive).
Turning to `COc1cc(C(=O)NNC(=S)Nc2ccc(S(N)(=O)=O)cc2)cc(OC)c1OC`, the inhibition was 56.6% (active).
Then `O=C(Nc1ccccc1OC(F)F)c1ccc(F)cc1`, with 109% (active); and `CC1Cc2ccccc2N1C(=O)CSc1nnc(-c2ccc(S(=O)(=O)N3CCOCC3)cc2)n1C` (stereo unspecified), with -0.3% (inactive).
In the case of `Nn1c(COc2ccc(Cl)cc2)n[nH]c1=S`, the inhibition was 12% (inactive).
Regarding `CC(C)N(C(=O)c1sc2cc([N+](=O)[O-])ccc2c1Cl)C(C)C`, the inhibition is 0.2% (inactive).
Take `O=C1NC2=C(CCc3ccccc32)C(c2ccccc2)N1` (stereo unspecified): the inhibition was -24.4% (inactive).
For the compound `COC(=O)c1ccc(C(=O)OC)c(NC(=O)CN2CCCCC2)c1`, the inhibition is 4.7% (inactive).
With `COCCNC(=O)C(c1cccs1)N(C(=O)Cn1nnc2ccccc21)c1cccc(C(C)=O)c1` (stereo unspecified), the inhibition is -2.6% (inactive).
For `Oc1ccc(COCc2ccccc2)c2cccnc12`, the inhibition is 46.1% (inactive).
Then `O=C(COc1ccc(C(=O)NCCc2ccccc2)cc1)Nc1ccccc1`, with 9.8% (inactive).
As to `CCCCCCn1c(=O)[nH]c2nc3cc(N)c(C)cc3nc2c1=O`, the inhibition was 35.2% (inactive).
In the case of `CS(=O)(=O)N1N=C(c2ccc(Br)cc2)CC1c1cccs1` (stereo unspecified), the inhibition is 12.1% (inactive).
Regarding `CCN(CC)S(=O)(=O)N1CCC(C(=O)NCCN2CCOCC2)CC1`, the inhibition was -6.8% (inactive).
With `Cc1ccc(C(=O)CSc2n[nH]c(C)n2)cc1`, the inhibition was 48.5% (inactive).
As to `OCCCNC(=S)Nc1ccc2nccnc2c1`, the inhibition is -2.7% (inactive).
In the case of `c1ccc2[nH]c(SN3CCOCC3)nc2c1`, the inhibition was 94.5% (active).
On to `CCN(CCNC(=O)C1CCN(S(=O)(=O)c2cccc3cccnc23)CC1)c1ccccc1`, for which the inhibition was 8.4% (inactive).
For `O=[N+]([O-])c1cccc(N=Cc2sc3ccccc3c2O)c1` the value was 13.3% (inactive); for `CCOCC(=O)Nc1nc2ccc(OCC)cc2s1`, -3% (inactive); for `CN1CCN(C(=O)c2sc(=S)n(-c3ccccc3)c2N)CC1`, 2.8% (inactive).
Take `CC1CCN(CC(=O)N2c3ccccc3CC2C)CC1` (stereo unspecified): the inhibition is -23.2% (inactive).
Turning to `c1cc(-c2ccncc2)ccn1`, the inhibition was -8.5% (inactive).
With `CCCC(=O)n1nc(-c2cccnc2)nc1NCc1ccc(OC)cc1`, the inhibition is 86.5% (active).
With `COC(=O)c1ccc2nc(C)c(C)nc2c1`, the inhibition is -5.7% (inactive).
For the compound `O=C1NC(=S)S/C1=C\c1ccc(SCc2ccco2)o1`, the inhibition is 10.3% (inactive).
For `COc1ccc2[nH]c(=S)[nH]c2c1`, the inhibition was 16.4% (inactive).
Consider `O=C1CCCN2N=C(SCC(=O)N3N=C(c4ccc(Br)cc4)CC3c3ccc(F)cc3)SC2=N1` (stereo unspecified), for which the inhibition was 22.3% (inactive).
`O=[N+]([O-])c1cc2c(c(CSc3nnnn3-c3ccc(O)cc3)c1)OCOC2`: the inhibition is 26.2% (inactive).
On to `C/C(=N\NC(=O)c1ccc([N+](=O)[O-])cc1)c1cccc([N+](=O)[O-])c1`, for which the inhibition is 3.4% (inactive).
Take `Oc1ccc2ccccc2c1C=Nc1ccc(Cl)cn1`: the inhibition was 56.1% (active).
As for `Cc1cc(C(=O)Nc2ccc(C(=O)O)cc2)c(-c2ccccc2)o1`, the inhibition is 4% (inactive).
In the case of `CCN(C(=S)Nc1cccnc1)c1ccccc1`, the inhibition was 4% (inactive).
In the case of `O=C(Nc1ccc(N2CCOCC2)c2nonc12)C1CCCC1`, the inhibition was 53.4% (active).
For `Cc1cc(C)n(CC(=O)N/N=C/c2ccc3c(c2)OCO3)n1`, the inhibition is 12.1% (inactive).
In the case of `C/C(=N\NC(=O)c1nn(C)c(C)c1Br)c1ccc(NC(=O)c2ccccc2F)cc1`, the inhibition was -0.9% (inactive).
Take `Cc1nc(C)c(C(=O)NNC(=O)c2ccc(Br)cc2)s1`: the inhibition is 6.9% (inactive).
Take `Cc1cc(C)n2nc(SCCOc3ccccc3F)nc2n1`: the inhibition was -4.9% (inactive).
As to `Oc1ccccc1/C=C/c1noc(-c2ccccc2O)n1`, the inhibition was -7% (inactive).
Consider `Cc1c(Br)cc(C(=O)OC2CCN(C)CC2)c(C)c1C`, for which the inhibition was -1.2% (inactive).
Consider `COCCCNC(=S)N1CCN(c2ccc([N+](=O)[O-])cc2)CC1`, for which the inhibition is 5% (inactive).
As for `CC(C)CCNC(=O)Cc1ccc(Nc2nc(=S)[nH]c3ccccc23)cc1`, the inhibition was 51.6% (active).
As to `COc1ccc2ccccc2c1C1CC(=O)N2CN(Cc3ccco3)CSC2=C1C#N` (stereo unspecified), the inhibition was 46.4% (inactive).
For `COc1cc(/C=C2\SC(=S)NC2=O)ccc1OS(=O)(=O)c1ccccc1`, the inhibition is 29.8% (inactive).
As for `CCN(CC)c1ccc(/C=N/Nc2nc3ccccc3[nH]2)c(O)c1`, the inhibition was 29.1% (inactive).
Regarding `Cc1ccc(S(=O)(=O)O/N=C2\CCCc3ccccc32)cc1`, the inhibition was 9.6% (inactive).
For `CC(=O)c1ccc(Nc2cc(C)nc3ccc(C)cc23)cc1`, the inhibition is 11.3% (inactive).
As to `Oc1ccccc1C1=Nc2ncnn2C(c2ccccc2)C1` (stereo unspecified), the inhibition is -40.5% (inactive).
Turning to `COc1ccccc1NC(=O)c1ccc(NS(=O)(=O)c2ccc(F)c(F)c2F)cc1`, the inhibition is -19.3% (inactive).
With `CC(=O)Nc1ccc(S(=O)(=O)N2CCN(C(=O)c3cccnc3)CC2)cc1`, the inhibition was 17.8% (inactive).
For `COc1ccc(NC(=O)c2ccc3nccnc3c2)cc1`, the inhibition was -5.2% (inactive).
Regarding `C/C(=N\NC(=O)c1nn(C)c(C)c1Br)c1cccc(NC(=O)c2ccc(F)cc2)c1`, the inhibition is 50.8% (active).
Consider `c1ccc(Cc2nn3c(COc4ccccc4)nnc3s2)cc1`, for which the inhibition is 53.1% (active).
With `C=CCn1c(Cc2cccs2)nnc1SCC(=O)Nc1ccc(OC)c(OC)c1`, the inhibition was 5.9% (inactive).
In the case of `O=C(c1ccc(Cl)cc1)c1ccc(CN2C(=O)c3ccccc3C2=O)o1`, the inhibition was 6.4% (inactive).
In the case of `CCOC(=O)c1cc2n(c1/N=C/N(C)C)-c1ccccc1C2=O`, the inhibition is 55.7% (active).
With `COc1ccc(C(NC(=O)/C=C\c2ccco2)c2ccc(OC)c(OC)c2)cc1` (stereo unspecified), the inhibition was 3.2% (inactive).
As to `Cc1cccnc1Nc1nc(-c2ccc(O)cc2)cs1`, the inhibition is -10.5% (inactive).
Regarding `O=C(c1ccco1)N1CCn2c1nc1ccccc12`, the inhibition is -7.1% (inactive).

By inhibition is commonly meant the drop in the measured response relative to a control, in per cent.

(Values after PubChem BioAssay AID1209 (Sanford-Burnham Center for Chemical Genomics, 2008).)
